In PubChem BioAssay AID485317 (Broad Institute, 2010):
The campaign covered roughly 290,000 compounds. About 11,000 (3.8%) were called active. The entries come from a sample that favours actives as a whole. A number with no mark means an inactive call.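 How the source made its calls: active means mean replicate inhibition above about 79%, with every replicate also reaching it (limit read from the data); inconclusive means only one of the two criteria met; inactive means mean below limit and not every replicate reaching it.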

target: FAD-linked sulfhydryl oxidase ALR (Homo sapiens) (UniProt P55789); experiment: inhibitors of human ALR sulfhydryl oxidase, primary screen, biochemical, H2O2 detection, HRP-luminol luminescence, single point (AID 485317); conditions: purified ALR, DTT oxidation, hits give high values, concentration not given here
Sequence (P55789 whole entry, looked up): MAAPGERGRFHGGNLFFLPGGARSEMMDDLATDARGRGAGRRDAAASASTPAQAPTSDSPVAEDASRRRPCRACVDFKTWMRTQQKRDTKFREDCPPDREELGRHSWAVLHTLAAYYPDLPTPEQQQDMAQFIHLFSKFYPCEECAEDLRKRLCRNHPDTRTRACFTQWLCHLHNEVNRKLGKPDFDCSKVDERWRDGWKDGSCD

Row | Compound | inhibition
1 | COc1cc(C(=O)NCC(c2ccco2)N2CCCC2)ccc1OCc1ccccc1 (stereo unspecified) | -2.39%
2 | Cc1cc(OC(C)C(=O)Nc2ccc(S(=O)(=O)Nc3onc(C)c3C)cc2)cc(C)c1Cl (stereo unspecified) | 97.6% (active)
3 | CN(C)CCn1c2c(c(SCC(=O)Nc3ccccc3C(F)(F)F)nc1=O)CCCC2 | 0.246%
4 | CC(C)C[C@@H](N)c1nnc(SCC(=O)c2ccc(Cl)cc2)o1 | 98.5% (active)
5 | Cc1ccc(S(=O)(=O)NCCC(=O)NC2CCN(Cc3ccccc3)CC2)cc1 | 6.19%
6 | CC1CCCN(Cc2nc3c(c(=O)n(C)c(=O)n3C)n2CC(=O)c2ccccc2)C1 (stereo unspecified) | -8.6%
7 | COc1cccc(COC(=O)C2CCN(S(=O)(=O)c3cccs3)CC2)c1OC | -64%
8 | COc1ccc(NC(=O)CSc2nc(C)cs2)cc1 | -14.7%
9 | COC(=O)c1c(-c2ccsc2)oc2ccc(-c3cc(OC)c(OC)c(OC)c3)cc12 | -1.82%
10 | C[C@@H]1NC(=O)[C@@]2(C)[C@@H](c3ccccc3)[C@H]3COc4ccccc4[C@@H]3N2C1=O | 0.598%
11 | O=C(O)c1ccc(/C=N/Nc2nc(N3CCCCC3)nc(N3CCCCC3)n2)cc1 | 3.03%
12 | Cc1ccccc1-n1c(C)cc(/C=C2\NC(=O)NC2=O)c1C | -11.5%
13 | COc1ccc(C(CNC(=O)c2cccc(NS(=O)(=O)c3ccc(C)c(F)c3)c2)N2CCCC2)cc1 (stereo unspecified) | -7.21%
14 | CC(=NCc1ccco1)C1=C(O)c2ccccc2C1=O | 2.24%
15 | CN=c1scc(-c2cc(OC)ccc2OC)n1/N=C/c1c(C)[nH]c2ccccc12 | 15.7%
16 | Cc1cnc(NC(=O)c2ccc(Cl)nc2)s1 | -5.29%
17 | COc1cccc(NCCC(=O)c2cccc([N+](=O)[O-])c2)c1 | 97.4% (active)
18 | Cc1ccc2nc(SCC(=O)NC3CCCC3)[nH]c2c1 | 18.7%
19 | COc1cc(-c2nn3c(-c4cccc(C)c4)nnc3s2)cc(OC)c1OC | 1.6%
20 | CC1=CC(C)(C)Nc2ccc(OC(=O)CN3C(=O)C4CCCCC4C3=O)cc21 (stereo unspecified) | 85.4% (active)
21 | COc1ccc(-c2cc(-c3ccc(N)cc3)nc(N)c2C#N)cc1OC | 98.9% (active)

Row | Compound | inhibition
22 | CC(C)(C)n1nc(Cc2cccc3ccccc23)c(C#N)c1N | -16.1%
23 | COc1ccccc1-c1nnc2n1N=C(c1ccc(OC(F)F)c(OCC3CC3)c1)CS2 | 0.875%
24 | COc1ccc(NC(=O)CN2C(=O)CSC2=O)cc1 | 21.6%
25 | CSC1=NCCN1C(=O)Cc1cccc2ccccc12 | -43.6%
26 | CCCCCOc1ccc(CSC2=NCCN2)cc1[N+](=O)[O-] | 98.8% (active)
27 | CC(C)NC(=O)Nc1cccc2c1O[C@H](CN(C)S(=O)(=O)c1cccs1)[C@@H](C)CN([C@H](C)CO)C2=O | 0.238%
28 | CN(C)CCn1c2c(c(SCC(=O)NCc3ccccc3)nc1=O)CCC2 | -45.9%
29 | O=C(C1=C(O)C(=O)N(c2ncccn2)C1c1cccs1)c1ccco1 (stereo unspecified) | 21.9%
30 | CCCCCCc1ccc(O)cc1O | 84.4% (active)
31 | CC(C)c1ccc(NC2CCCN(C(=O)c3ccncc3)C2)cc1 (stereo unspecified) | 53.9%
32 | CCCCNC(=S)NNC(=O)c1cc(C)on1 | 55.3%
33 | Cc1cc(=O)[nH]c(SCC(=O)Nc2ccc(Br)cc2)n1 | -7.33%
34 | O=C(COC(=O)c1cccs1)Nc1ccccc1Cl | 2.46%
35 | Cc1cc(C(C)(C)C)cc(C)c1N | -3.27%
36 | COc1ccc(N2CCN(C(=O)CCNC(=O)c3ccc(Br)cc3)CC2)cc1 | -0.657%
37 | O=C(Nc1ccc(F)cc1)N1CCCC(c2nc3c(nnn3Cc3ccccc3Cl)c(=O)[nH]2)C1 (stereo unspecified) | -24.5%
38 | CCC(CO)Oc1cc(NC(=O)c2cccc3ccccc23)c2ncn(C(C)C)c2c1 (stereo unspecified) | -21.2%
39 | CCOc1ccc(/C=N/Nc2nncc(-c3ccccc3)n2)cc1OC | -1.74%
40 | CCOc1ccc(NC(=O)CN(C)C(=O)Cc2sc(C)nc2-c2ccc(F)cc2)cc1OCC | -2.09%
41 | Nc1ccccc1Sc1cc(Cl)nnc1Cl | 1.19%
42 | N#Cc1ccc(CN2CCN(CC(=O)Nc3ccccc3C(=O)NC3CC3)CC2)cc1 | -2.66%

Row | Compound | inhibition
43 | CCN(C(=O)COC(=O)/C=C/c1nc2ccccc2s1)C1CCS(=O)(=O)C1 (stereo unspecified) | 94.6% (active)
44 | CO/N=C(\C(=O)N[C@@H]1C(=O)N2C(C(=O)O)=C(COC(C)=O)CS[C@H]12)c1csc(N)n1 (stereo in doubt) | -8.83%
45 | Cc1ccc(NCc2n[nH]c(=S)n2-c2ccccc2)cc1Cl | 88.3% (active)
46 | COC(=O)c1c(NC(=O)c2ccccc2F)sc2c1C(C(=O)OC)CC2 (stereo unspecified) | 1.9%
47 | O=c1[nH]c(/C=C/c2cccc(Br)c2)nc2ccccc12 | -2.23%
48 | O=C(OCC1O[C@@H](OC(=O)c2cc(O)c(O)c(O)c2)[C@@H](OC(=O)c2cc(O)c(O)c(O)c2)[C@@H](OC(=O)c2cc(O)c(O)c(O)c2)[C@@H]1OC(=O)c1cc(O)c(O)c(O)c1)c1cc(O)c(O)c(O)c1 (stereo partly specified) | 98.8% (active)
49 | CC(=O)Nc1ccc(NC(=O)COC(=O)C2CCC(C(C)(C)C)CC2)cc1 (stereo unspecified) | -2.92%
50 | Cc1cc(NC(=O)CSc2nnc(-c3ccco3)n2N)no1 | -0.748%
51 | O=C(CSc1nnc(-c2cccnc2)n1Cc1ccco1)c1ccc(Cl)c(Cl)c1 | 98.2% (active)
52 | Cc1ccc(NC(=O)NC2CCCCC2)cc1S(=O)(=O)N1CCOCC1 | 74.4%
53 | Cc1cc(C)c(/C=C2\C(=O)Nc3ccccc32)[nH]1 | 98.9% (active)
54 | COc1ccc(/C=C/C(=O)Nc2cccnc2)cc1OC | -0.926%
55 | COc1ccc(NC(=O)CSc2ccc(-c3ccco3)nn2)c(OC)c1 | 0.2%
56 | O=C(Nc1cccc(S(=O)(=O)N2CCCC2)c1)c1cncc(Br)c1 | -0.493%
57 | CCc1nnc(NC(=O)CSc2nnc(Cc3ccccc3)n2-c2ccc(OC)cc2)s1 | -14.6%
58 | COc1cc(C(=O)Nc2ncccc2C)ccc1OCC(=O)N1CCOCC1 | -1.3%
59 | O=C(CSc1ccc(-c2ccco2)nn1)NCc1ccc2c(c1)OCO2 | 3.65%
60 | CC(OC(=O)c1ccc([N+](=O)[O-])cc1)C(=O)NCC1CCCCC1 (stereo unspecified) | -1.04%
61 | COc1ccc(C2CC(c3cccs3)=NN2C(=O)CCC(=O)O)cc1OC (stereo unspecified) | 5.58%
